The supplement of paper PMC8728848
Shown is part of a subset that was picked to be rich in the strongest signals.

Assays:
Test in all cases: glycan array binding signal (z-score within array); higher = stronger binding
Settings in all cases: glycan notation: IUPAC condensed, linker removed
[1] = molecular target: Fuc(a1-2)Gal(b1-3)GalNAc(b1-4)[Neu5Ac(a2-3)]Gal(b1-4)Glc
Method in brief: (§1)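 Arrays were curated from the Consortium for Functional Glycomics database, 3228 in total, and kept only where the protein sequence was available. Binding is expressed as a within-array Z-score. This score was averaged across arrays of the same protein sequence at different concentrations or buffers and across linkers, and negative values can be read as non-binding.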

[2] = molecular target: Fuc(a1-2)Gal(b1-4)Glc6S
Method in brief: as §1

[3] = molecular target: Fuc(a1-2)Gal(b1-4)GlcNAc
Method in brief: as §1

[4] = molecular target: Fuc(a1-2)Gal3S(b1-4)GlcNAc
Method in brief: as §1

[5] = molecular target: Fuc(a1-2)[Gal(a1-3)]Gal(b1-3)GlcNAc(b1-3)GalNAc
Method in brief: as §1

[6] = molecular target: Fuc(a1-2)[Gal(a1-3)]Gal(b1-3)GlcNAc(b1-6)GalNAc
Method in brief: as §1

[7] = molecular target: Fuc(a1-2)[Gal(a1-3)]Gal(b1-4)Glc
Method in brief: as §1

[8] = molecular target: Fuc(a1-2)[Gal(a1-3)]Gal(b1-4)GlcNAc(b1-2)Man(a1-3)[Fuc(a1-2)[Gal(a1-3)]Gal(b1-4)GlcNAc(b1-2)Man(a1-6)]Man(b1-4)GlcNAc(b1-4)[Fuc(a1-6)]GlcNAc
Method in brief: as §1

[9] = molecular target: Fuc(a1-2)[GalNAc(a1-3)]Gal(b1-3)GlcNAc(b1-3)GalNAc
Method in brief: as §1

[10] = molecular target: Fuc(a1-2)[GalNAc(a1-3)]Gal(b1-4)GlcNAc(b1-3)GalNAc
Method in brief: as §1

[11] = molecular target: Fuc(a1-2)[GalNAc(a1-3)]Gal(b1-4)GlcNAc(b1-6)GalNAc
Method in brief: as §1

[12] = molecular target: Fuc(a1-2)[GalNAc(a1-3)]Gal(b1-4)[Fuc(a1-3)]GlcNAc(b1-3)GalNAc
Method in brief: as §1

[13] = molecular target: Fuc(a1-3)[Gal(b1-4)]GlcNAc(b1-3)Gal(b1-3)[Fuc(a1-4)]GlcNAc
Method in brief: as §1

[14] = molecular target: Fuc(a1-3)[Gal3S(b1-4)]GlcNAc6S
Method in brief: as §1

[15] = molecular target: Fuc(a1-3)[GalNAc(b1-4)]GlcNAc
Method in brief: as §1

[16] = molecular target: Gal(a1-4)GlcNAc
Method in brief: as §1

[17] = molecular target: Gal(b1-3)Gal
Method in brief: as §1

[18] = molecular target: Gal(b1-3)Gal(b1-4)GlcNAc
Method in brief: as §1

[19] = molecular target: Gal(b1-3)GalNAc(b1-4)Gal(b1-4)Glc
Method in brief: as §1

[20] = molecular target: Gal(b1-3)GlcNAc
Method in brief: as §1

[21] = molecular target: Gal(b1-3)GlcNAc(b1-6)Gal(b1-4)GlcNAc
Method in brief: as §1

[22] = molecular target: Gal(b1-4)GlcNAc(b1-2)[Gal(b1-4)GlcNAc(b1-4)]Man(a1-3)[Gal(b1-4)GlcNAc(b1-2)Man(a1-6)]Man(b1-4)GlcNAc(b1-4)GlcNAc
Method in brief: as §1

[23] = molecular target: Gal(b1-4)GlcNAc(b1-2)[Gal(b1-4)GlcNAc(b1-6)]Man(a1-6)[Gal(b1-4)GlcNAc(b1-2)Man(a1-3)]Man(b1-4)GlcNAc(b1-4)GlcNAc
Method in brief: as §1

[24] = molecular target: Gal(b1-4)GlcNAc(b1-3)Gal(b1-4)GlcNAc(b1-3)Gal(b1-4)GlcNAc(b1-3)Gal(b1-4)GlcNAc(b1-3)Gal(b1-4)GlcNAc(b1-2)Man(a1-3)[Gal(b1-4)GlcNAc(b1-3)Gal(b1-4)GlcNAc(b1-3)Gal(b1-4)GlcNAc(b1-3)Gal(b1-4)GlcNAc(b1-3)Gal(b1-4)GlcNAc(b1-2)Man(a1-6)]Man(b1-4)GlcNAc(b1-4)[Fuc(a1-6)]GlcNAc
Method in brief: as §1

[25] = molecular target: Gal(b1-4)GlcNAc(b1-3)Gal(b1-4)GlcNAc(b1-3)Gal(b1-4)GlcNAc(b1-3)Gal(b1-4)GlcNAc(b1-3)Gal(b1-4)GlcNAc(b1-2)[Gal(b1-4)GlcNAc(b1-3)Gal(b1-4)GlcNAc(b1-3)Gal(b1-4)GlcNAc(b1-3)Gal(b1-4)GlcNAc(b1-3)Gal(b1-4)GlcNAc(b1-6)]Man(a1-6)[Gal(b1-4)GlcNAc(b1-3)Gal(b1-4)GlcNAc(b1-3)Gal(b1-4)GlcNAc(b1-3)Gal(b1-4)GlcNAc(b1-3)Gal(b1-4)GlcNAc(b1-2)Man(a1-3)]Man(b1-4)GlcNAc(b1-4)[Fuc(a1-6)]GlcNAc
Method in brief: as §1

[26] = molecular target: Gal(b1-4)GlcNAc(b1-3)[Fuc(a1-3)GlcNAc(b1-6)]Gal(b1-4)Glc
Method in brief: as §1

[27] = molecular target: Gal3S(b1-4)Glc
Method in brief: as §1

[28] = molecular target: Gal3S(b1-4)[Fuc(a1-3)]Glc6S
Method in brief: as §1

[29] = molecular target: Gal4S(b1-4)GlcNAc
Method in brief: as §1

[30] = molecular target: GalNAc(a1-3)GalNAc(b1-3)Gal(a1-4)Gal(b1-4)GlcNAc
Method in brief: as §1

[31] = molecular target: GalNAc(b1-3)Gal(a1-4)Gal(b1-4)GlcNAc(b1-3)Gal(b1-4)Glc
Method in brief: as §1

[32] = molecular target: GlcNAc(a1-4)Gal(b1-4)GalNAc
Method in brief: as §1

[33] = molecular target: GlcNAc(a1-4)Gal(b1-4)GlcNAc(b1-3)Gal(b1-4)Glc
Method in brief: as §1

[34] = molecular target: GlcNAc(b1-2)[GlcNAc(b1-4)]Man(a1-3)[GlcNAc(b1-2)Man(a1-6)]Man(b1-4)GlcNAc(b1-4)GlcNAc
Method in brief: as §1

[35] = molecular target: GlcNAc(b1-3)Gal(b1-4)GlcNAc(b1-2)[GlcNAc(b1-3)Gal(b1-4)GlcNAc(b1-6)]Man(a1-6)[GlcNAc(b1-3)Gal(b1-4)GlcNAc(b1-2)Man(a1-3)]Man(b1-4)GlcNAc(b1-4)GlcNAc
Method in brief: as §1

[36] = molecular target: GlcNAc(b1-4)Gal(b1-4)GlcNAc
Method in brief: as §1

[37] = molecular target: Man(a1-3)[Man(a1-6)]Man
Method in brief: as §1

[38] = molecular target: Neu5Ac(a2-3)Gal(b1-3)GalNAc(b1-4)[Neu5Ac(a2-8)Neu5Ac(a2-3)]Gal(b1-4)Glc
Method in brief: as §1

[39] = molecular target: Neu5Ac(a2-3)Gal(b1-3)GlcNAc(b1-2)Man(a1-3)[Neu5Ac(a2-3)Gal(b1-3)GlcNAc(b1-2)Man(a1-6)]Man(b1-4)GlcNAc(b1-4)GlcNAc
Method in brief: as §1

[40] = molecular target: Neu5Ac(a2-3)Gal(b1-3)GlcNAc(b1-3)GalNAc
Method in brief: as §1

[41] = molecular target: Neu5Ac(a2-3)Gal(b1-3)[Fuc(a1-4)]GlcNAc
Method in brief: as §1

[42] = molecular target: Neu5Ac(a2-3)Gal(b1-3)[GlcNAc(b1-6)]GalNAc
Method in brief: as §1

[43] = molecular target: Neu5Ac(a2-3)Gal(b1-3)[Neu5Ac(a2-6)]GalNAc
Method in brief: as §1

[44] = molecular target: Neu5Ac(a2-3)Gal(b1-4)GlcNAc(b1-2)Man(a1-3)[Neu5Ac(a2-3)Gal(b1-4)GlcNAc(b1-2)Man(a1-6)]Man(b1-4)GlcNAc(b1-4)[Fuc(a1-6)]GlcNAc
Method in brief: as §1

[45] = molecular target: Neu5Ac(a2-3)Gal(b1-4)GlcNAc(b1-2)[Neu5Ac(a2-3)Gal(b1-4)GlcNAc(b1-6)]Man(a1-6)[Neu5Ac(a2-3)Gal(b1-4)GlcNAc(b1-2)Man(a1-3)][GlcNAc(b1-4)]Man(b1-4)GlcNAc(b1-4)GlcNAc
Method in brief: as §1

[46] = molecular target: Neu5Ac(a2-3)Gal(b1-4)GlcNAc(b1-3)Gal(b1-4)GlcNAc(b1-3)GalNAc
Method in brief: as §1

[47] = molecular target: Neu5Ac(a2-3)Gal(b1-4)[Fuc(a1-3)]GlcNAc(b1-2)Man
Method in brief: as §1

[48] = molecular target: Neu5Ac(a2-6)Gal(b1-4)GlcNAc(b1-2)Man(a1-3)[Man(a1-6)]Man(b1-4)GlcNAc(b1-4)GlcNAc
Method in brief: as §1

[49] = molecular target: Neu5Ac(a2-6)Gal(b1-4)GlcNAc(b1-2)Man(a1-6)[Man(a1-3)]Man(b1-4)GlcNAc(b1-4)GlcNAc
Method in brief: as §1

[50] = molecular target: Neu5Ac(a2-6)Gal(b1-4)GlcNAc(b1-6)[Gal(b1-3)]GalNAc
Method in brief: as §1

[51] = molecular target: Neu5Ac(a2-8)Neu5Ac(a2-3)Gal(b1-4)Glc
Method in brief: as §1

[52] = molecular target: Neu5Ac(a2-8)Neu5Ac(a2-8)Neu5Ac(a2-3)Gal(b1-4)Glc
Method in brief: as §1

[53] = molecular target: Neu5Ac(b2-6)GalNAc
Method in brief: as §1

[54] = molecular target: Neu5Gc(a2-8)Neu5Gc(a2-6)Gal(b1-4)GlcNAc
Method in brief: as §1

B1: Pwp1 (Candida glabrata) (protein)
chain: MGSSHHHHHHSSGLVPRGSHMASANPISITNVCQFPDNWARTAGFQATTVRLGLTIASNTYKELLNYPGLFNFATQKATVTQPNFSISGFPFFTGLYGLTVWPINLLVELQGYFVPPESGNYTFTLQGSDDAAILFFANPSTFACGSQNDWPQPREADITVTDTLVPSRTLYLVKGVAYPIRIAYYNGSGDGKLNVSFKDPSGTTHTDWKGYVWQYSNTCSTCTYT
With B1 the “glycan array binding signal (z-score)” value [1] was 2.14, the “glycan array binding signal (z-score)” value [2] was -0.871 and the “glycan array binding signal (z-score)” value [3] was 0.296. The “glycan array binding signal (z-score)” value [4] was 0.714, the “glycan array binding signal (z-score)” value [5] was 0.778 and the “glycan array binding signal (z-score)” value [6] was 0.51. For the same binder, the “glycan array binding signal (z-score)” value [7] was -0.087, the “glycan array binding signal (z-score)” value [8] was 0.301 and the “glycan array binding signal (z-score)” value [9] was 2.44. The “glycan array binding signal (z-score)” value [10] was 2.36, the “glycan array binding signal (z-score)” value [11] was 0.906 and the “glycan array binding signal (z-score)” value [12] was -0.825. For the same binder, the “glycan array binding signal (z-score)” value [13] was 3.12, the “glycan array binding signal (z-score)” value [14] was 1.94 and the “glycan array binding signal (z-score)” value [15] was -1.67. For the same binder, the “glycan array binding signal (z-score)” value [16] was 0.974, the “glycan array binding signal (z-score)” value [17] was 0.861 and the “glycan array binding signal (z-score)” value [18] was -0.314. The “glycan array binding signal (z-score)” value [19] was 1.92, the “glycan array binding signal (z-score)” value [20] was 0.448 and the “glycan array binding signal (z-score)” value [21] was -1.46. The “glycan array binding signal (z-score)” value [22] was -0.345, the “glycan array binding signal (z-score)” value [23] was 0.454 and the “glycan array binding signal (z-score)” value [24] was -0.637. For the same binder, the “glycan array binding signal (z-score)” value [25] was -3.11, the “glycan array binding signal (z-score)” value [26] was -1 and the “glycan array binding signal (z-score)” value [27] was 0.803. For the same binder, the “glycan array binding signal (z-score)” value [28] was -0.627, the “glycan array binding signal (z-score)” value [29] was 0.267 and the “glycan array binding signal (z-score)” value [30] was -0.037. For the same binder, the “glycan array binding signal (z-score)” value [31] was 1.77, the “glycan array binding signal (z-score)” value [32] was -1.74 and the “glycan array binding signal (z-score)” value [33] was 1.72. The “glycan array binding signal (z-score)” value [34] was 0.374, the “glycan array binding signal (z-score)” value [35] was 0.839 and the “glycan array binding signal (z-score)” value [36] was -2.23. For the same binder, the “glycan array binding signal (z-score)” value [37] was -1.51, the “glycan array binding signal (z-score)” value [38] was 0.23 and the “glycan array binding signal (z-score)” value [39] was 1.89. The “glycan array binding signal (z-score)” value [40] was 0.585, the “glycan array binding signal (z-score)” value [41] was -1.74 and the “glycan array binding signal (z-score)” value [42] was 3.78. For the same binder, the “glycan array binding signal (z-score)” value [43] was 0.612, the “glycan array binding signal (z-score)” value [44] was 0.747 and the “glycan array binding signal (z-score)” value [45] was 2.29. For the same binder, the “glycan array binding signal (z-score)” value [46] was 0.411, the “glycan array binding signal (z-score)” value [47] was -1.41 and the “glycan array binding signal (z-score)” value [48] was -0.785. The “glycan array binding signal (z-score)” value [49] was 0.335, the “glycan array binding signal (z-score)” value [50] was -1.62 and the “glycan array binding signal (z-score)” value [51] was 0.642. The “glycan array binding signal (z-score)” value [52] was -0.355, the “glycan array binding signal (z-score)” value [53] was 1.13 and the “glycan array binding signal (z-score)” value [54] was 1.17.
